{
  "source": "paper PMC7862700",
  "about": "“An all-to-all approach to the identification of sequence-specific readers for epigenetic DNA modifications on cytosine”",
  "assay_in_all_cases": "DAPPL (digital affinity profiling via proximity ligation, sequencing); 10 mM Tris-HCl pH 7.5, 50 mM NaCl, 1 mM DTT, 4% glycerol, room temperature, 30 min; GST-TFs on glutathione beads, 16-mer random dsDNA library, 0.1% formaldehyde crosslink after washing; high values mean tight binding",
  "settings_in_all_cases": "protein: recombinant; tags: N-terminal GST; dsDNA, one strand shown",
  "key": {"FLI1": {"target": "T1, FLI1 (Homo sapiens, UniProt Q01543 1-452)", "T1 sequence": "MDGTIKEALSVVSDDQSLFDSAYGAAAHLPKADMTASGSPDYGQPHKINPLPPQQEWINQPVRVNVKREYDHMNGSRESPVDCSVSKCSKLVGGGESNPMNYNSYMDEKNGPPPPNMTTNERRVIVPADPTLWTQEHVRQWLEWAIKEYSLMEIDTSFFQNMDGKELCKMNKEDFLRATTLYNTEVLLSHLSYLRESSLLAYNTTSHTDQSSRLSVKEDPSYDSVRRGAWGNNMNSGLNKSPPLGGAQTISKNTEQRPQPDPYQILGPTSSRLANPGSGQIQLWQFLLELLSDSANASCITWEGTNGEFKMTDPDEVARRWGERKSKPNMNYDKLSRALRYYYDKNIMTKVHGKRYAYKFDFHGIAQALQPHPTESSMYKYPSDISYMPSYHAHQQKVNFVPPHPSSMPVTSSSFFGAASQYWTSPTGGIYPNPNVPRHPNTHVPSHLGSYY", "outline": "(§1)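 Yeast served to express human transcription factors as GST fusions, which were then captured on glutathione beads and labelled with DNA barcodes. Pooled with a tag-only sample, they were incubated with 200 nmole of a 16-mer random double-stranded DNA library for 30 min at room temperature in Tris/NaCl/DTT/glycerol buffer, washed, crosslinked with 0.1% formaldehyde, ligated by proximity, amplified by PCR and sequenced. Dividing each hexamer's read frequency for a factor by its frequency for the tag-only sample gives the binding signal.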"}, "ELK1": {"target": "T2, ELK1 (Homo sapiens, UniProt P19419 1-428)", "T2 sequence": "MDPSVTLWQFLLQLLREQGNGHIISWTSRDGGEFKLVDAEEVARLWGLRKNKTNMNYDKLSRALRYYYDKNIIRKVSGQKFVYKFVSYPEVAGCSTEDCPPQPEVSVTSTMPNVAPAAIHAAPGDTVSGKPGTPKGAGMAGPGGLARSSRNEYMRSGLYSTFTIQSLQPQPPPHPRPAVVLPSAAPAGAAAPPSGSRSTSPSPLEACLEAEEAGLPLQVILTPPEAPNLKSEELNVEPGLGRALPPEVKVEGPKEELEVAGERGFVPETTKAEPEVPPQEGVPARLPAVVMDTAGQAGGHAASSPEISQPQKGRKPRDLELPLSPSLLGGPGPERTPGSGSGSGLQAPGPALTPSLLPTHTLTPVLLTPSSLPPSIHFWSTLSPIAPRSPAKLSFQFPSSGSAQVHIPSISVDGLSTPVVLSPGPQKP", "outline": "as §1"}, "GABPA": {"target": "T3, GABPA (Homo sapiens, UniProt Q06546 1-454)", "T3 sequence": "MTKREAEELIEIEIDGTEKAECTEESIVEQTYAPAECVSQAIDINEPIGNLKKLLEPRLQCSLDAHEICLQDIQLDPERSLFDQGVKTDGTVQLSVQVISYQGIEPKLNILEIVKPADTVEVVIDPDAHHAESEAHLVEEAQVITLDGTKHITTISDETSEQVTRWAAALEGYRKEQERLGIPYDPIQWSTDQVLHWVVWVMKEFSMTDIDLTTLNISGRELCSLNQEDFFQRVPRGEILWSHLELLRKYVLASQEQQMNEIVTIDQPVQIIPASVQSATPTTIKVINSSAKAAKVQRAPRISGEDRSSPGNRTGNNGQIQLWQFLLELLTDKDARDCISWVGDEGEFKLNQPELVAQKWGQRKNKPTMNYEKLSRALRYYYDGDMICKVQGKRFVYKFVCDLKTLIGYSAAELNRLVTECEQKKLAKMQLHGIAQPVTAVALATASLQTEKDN", "outline": "as §1"}, "ERG": {"target": "T4, ERG (Homo sapiens, UniProt P11308 1-479)", "T4 sequence": "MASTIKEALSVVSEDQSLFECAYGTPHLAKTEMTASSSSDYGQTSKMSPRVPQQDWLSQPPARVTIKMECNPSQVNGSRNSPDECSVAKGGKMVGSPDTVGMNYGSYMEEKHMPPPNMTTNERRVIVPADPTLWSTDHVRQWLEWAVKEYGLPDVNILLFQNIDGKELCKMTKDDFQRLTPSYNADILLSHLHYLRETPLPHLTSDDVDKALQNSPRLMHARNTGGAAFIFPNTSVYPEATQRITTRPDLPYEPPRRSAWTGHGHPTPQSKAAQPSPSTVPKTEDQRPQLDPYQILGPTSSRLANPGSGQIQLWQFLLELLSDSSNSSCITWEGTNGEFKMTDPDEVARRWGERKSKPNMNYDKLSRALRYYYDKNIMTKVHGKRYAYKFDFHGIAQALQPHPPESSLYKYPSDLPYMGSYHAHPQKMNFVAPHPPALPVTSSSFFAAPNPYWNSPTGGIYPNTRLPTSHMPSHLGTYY", "outline": "as §1"}, "ELF1": {"target": "ELF1 (Homo sapiens, UniProt P32519 1-619)", "sequence (P32519 whole entry)": "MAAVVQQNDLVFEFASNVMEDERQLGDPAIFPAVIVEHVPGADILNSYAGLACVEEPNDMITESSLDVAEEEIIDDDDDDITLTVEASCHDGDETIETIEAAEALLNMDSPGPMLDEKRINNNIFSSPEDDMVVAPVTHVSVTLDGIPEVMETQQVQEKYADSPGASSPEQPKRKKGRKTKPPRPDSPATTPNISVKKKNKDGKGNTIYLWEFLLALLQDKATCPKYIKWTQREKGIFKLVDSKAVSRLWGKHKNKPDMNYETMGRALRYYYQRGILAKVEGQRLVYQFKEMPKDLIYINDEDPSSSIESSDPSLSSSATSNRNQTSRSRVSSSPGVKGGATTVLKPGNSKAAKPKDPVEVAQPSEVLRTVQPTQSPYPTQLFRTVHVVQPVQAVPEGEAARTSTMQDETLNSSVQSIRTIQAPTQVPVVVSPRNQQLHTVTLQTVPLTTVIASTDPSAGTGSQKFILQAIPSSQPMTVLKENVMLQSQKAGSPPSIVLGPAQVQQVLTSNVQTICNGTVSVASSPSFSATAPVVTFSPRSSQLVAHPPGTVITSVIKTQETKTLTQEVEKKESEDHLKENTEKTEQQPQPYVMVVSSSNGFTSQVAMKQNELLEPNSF", "outline": "as §1"}, "EHF": {"target": "T5, EHF (Homo sapiens, UniProt Q9NZC4 1-300)", "T5 sequence": "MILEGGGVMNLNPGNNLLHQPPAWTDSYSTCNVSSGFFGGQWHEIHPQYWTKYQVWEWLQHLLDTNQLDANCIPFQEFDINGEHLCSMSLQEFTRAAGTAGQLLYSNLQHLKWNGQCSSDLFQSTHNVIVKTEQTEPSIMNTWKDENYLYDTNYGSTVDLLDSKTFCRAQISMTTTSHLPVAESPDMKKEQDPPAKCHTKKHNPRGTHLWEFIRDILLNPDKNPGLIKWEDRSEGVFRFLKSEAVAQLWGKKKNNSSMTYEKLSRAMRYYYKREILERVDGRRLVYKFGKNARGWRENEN", "outline": "as §1"}, "SPI1": {"target": "SPI1 (Homo sapiens, UniProt P17947 1-270)", "outline": "as §1"}, "SPIB": {"target": "SPIB (Homo sapiens, UniProt Q01892 1-262)", "sequence (Q01892 whole entry)": "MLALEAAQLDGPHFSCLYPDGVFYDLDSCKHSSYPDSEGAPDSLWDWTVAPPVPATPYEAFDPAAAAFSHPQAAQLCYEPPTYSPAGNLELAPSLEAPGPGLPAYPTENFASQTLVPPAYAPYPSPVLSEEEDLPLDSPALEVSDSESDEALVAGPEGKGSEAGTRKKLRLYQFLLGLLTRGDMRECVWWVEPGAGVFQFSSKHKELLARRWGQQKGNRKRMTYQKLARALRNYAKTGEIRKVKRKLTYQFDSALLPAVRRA", "outline": "as §1"}, "ELK3": {"target": "T6, ELK3 (Homo sapiens, UniProt P41970 1-407)", "T6 sequence": "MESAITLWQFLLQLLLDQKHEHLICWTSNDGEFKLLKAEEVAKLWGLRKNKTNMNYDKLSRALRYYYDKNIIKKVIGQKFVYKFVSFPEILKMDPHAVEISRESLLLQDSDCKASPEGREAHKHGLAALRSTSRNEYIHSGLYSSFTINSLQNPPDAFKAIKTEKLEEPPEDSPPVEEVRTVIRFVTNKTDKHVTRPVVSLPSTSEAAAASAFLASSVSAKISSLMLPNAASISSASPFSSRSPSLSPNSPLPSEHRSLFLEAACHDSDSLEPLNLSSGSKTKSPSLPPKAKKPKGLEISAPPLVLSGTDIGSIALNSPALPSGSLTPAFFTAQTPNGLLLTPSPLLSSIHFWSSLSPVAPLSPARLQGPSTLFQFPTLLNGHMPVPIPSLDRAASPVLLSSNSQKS", "outline": "as §1"}},
  "data": [
    {"sequence": "TTTCGG", "values": [
      {"measurement": "binding signal", "setting": "FLI1", "result": "1.08 fold enrichment (6-mer frequency, TF over GST control)"},
      {"measurement": "binding signal", "setting": "ELK1", "result": "1.14 fold enrichment (6-mer frequency, TF over GST control)"},
      {"measurement": "binding signal", "setting": "GABPA", "result": "1.14 fold enrichment (6-mer frequency, TF over GST control)"},
      {"measurement": "binding signal", "setting": "ERG", "result": "1.26 fold enrichment (6-mer frequency, TF over GST control)"},
      {"measurement": "binding signal", "setting": "ELF1", "result": "1.22 fold enrichment (6-mer frequency, TF over GST control)"},
      {"measurement": "binding signal", "setting": "EHF", "result": "1.18 fold enrichment (6-mer frequency, TF over GST control)"},
      {"measurement": "binding signal", "setting": "SPI1", "result": "1.36 fold enrichment (6-mer frequency, TF over GST control)"},
      {"measurement": "binding signal", "setting": "SPIB", "result": "1.14 fold enrichment (6-mer frequency, TF over GST control)"},
      {"measurement": "binding signal", "setting": "ELK3", "result": "1.22 fold enrichment (6-mer frequency, TF over GST control)"}
    ]}
  ]
}
